Env fusion inh: inhibitors of HIV-1 Env-driven cell-cell fusion, primary screen, HeLa-JRFL effector, CEM21 target cells, luciferase | actives 1.1% (n = 360,000) | inhibition, % at 12.3 µM;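 active = mean replicate inhibition score of at least 50 and every replicate individually at or above 50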
NSD2 inh: NSD2 histone methyltransferase inhibitors, primary screen, biochemical, AlphaScreen, single concentration, set 2 | Histone-lysine N-methyltransferase NSD2 (Homo sapiens), O96028 | actives 0.54% (n = 310,000) | NSD2 peptide methylation, 120 min | AID 743445, 2014 | inhibition, % at 12.5 µM; in the data active = inhibition above about 50%
Target sequence (O96028 whole entry, looked up): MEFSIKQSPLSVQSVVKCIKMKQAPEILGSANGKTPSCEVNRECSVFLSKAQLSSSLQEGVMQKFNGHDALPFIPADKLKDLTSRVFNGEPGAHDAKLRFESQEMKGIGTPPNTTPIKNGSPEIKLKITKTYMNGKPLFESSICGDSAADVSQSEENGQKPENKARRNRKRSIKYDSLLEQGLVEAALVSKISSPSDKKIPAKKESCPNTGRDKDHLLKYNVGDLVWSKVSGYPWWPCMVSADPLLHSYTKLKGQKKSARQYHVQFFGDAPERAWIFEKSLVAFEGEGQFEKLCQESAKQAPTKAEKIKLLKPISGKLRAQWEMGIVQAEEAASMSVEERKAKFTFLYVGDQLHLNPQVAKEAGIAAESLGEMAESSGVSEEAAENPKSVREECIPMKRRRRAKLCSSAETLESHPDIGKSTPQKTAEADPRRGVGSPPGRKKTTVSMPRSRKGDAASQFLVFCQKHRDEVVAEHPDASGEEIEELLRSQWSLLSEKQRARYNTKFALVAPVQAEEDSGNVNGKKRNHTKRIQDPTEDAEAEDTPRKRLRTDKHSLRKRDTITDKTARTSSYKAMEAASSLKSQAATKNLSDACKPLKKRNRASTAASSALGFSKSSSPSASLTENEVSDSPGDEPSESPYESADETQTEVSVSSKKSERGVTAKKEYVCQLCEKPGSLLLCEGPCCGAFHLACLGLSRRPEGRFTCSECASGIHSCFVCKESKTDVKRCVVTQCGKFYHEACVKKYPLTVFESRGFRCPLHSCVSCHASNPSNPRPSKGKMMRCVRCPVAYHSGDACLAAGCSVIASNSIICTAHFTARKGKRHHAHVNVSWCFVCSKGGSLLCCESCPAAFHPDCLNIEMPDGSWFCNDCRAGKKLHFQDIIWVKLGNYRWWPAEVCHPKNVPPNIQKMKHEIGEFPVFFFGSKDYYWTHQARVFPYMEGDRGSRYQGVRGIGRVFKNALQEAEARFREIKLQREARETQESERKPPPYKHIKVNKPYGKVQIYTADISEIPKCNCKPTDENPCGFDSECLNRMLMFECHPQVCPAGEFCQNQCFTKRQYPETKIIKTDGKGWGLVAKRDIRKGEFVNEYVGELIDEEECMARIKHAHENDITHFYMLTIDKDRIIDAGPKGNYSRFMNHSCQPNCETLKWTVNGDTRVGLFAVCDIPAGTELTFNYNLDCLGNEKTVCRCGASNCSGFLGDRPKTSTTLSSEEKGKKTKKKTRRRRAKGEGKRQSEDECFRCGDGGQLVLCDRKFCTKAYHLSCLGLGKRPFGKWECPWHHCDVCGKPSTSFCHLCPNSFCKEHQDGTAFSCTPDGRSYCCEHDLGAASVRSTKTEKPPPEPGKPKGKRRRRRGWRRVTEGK
Glyco luc inh: increase of ERlucT glycosylation luciferase signal, primary screen, N-linked glycosylation inhibitor project, D54 ERlucT cells, luminescence, set 2; AID 588692, 2011; actives 0.23% (n = 360,000); reporter increase, % at 12.5 µM; D54 ERlucT glycosylation luciferase reporter, 24 h; percent of 100 nM tunicamycin response;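 active = mean luciferase reporter signal, scaled so untreated is 0 and the glycosylation-blocking control 100, at or above a set limit in every replicate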;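 note: luciferase carries N-glycosylation sites so blocking glycosylation raises the light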
Shn3 inh set2: reduction of Shn3 3'UTR firefly luciferase signal, primary screen, Schnurri-3 inhibitor project, cell-based, Clone20 osteoblasts, set 2 | Clone20 osteoblast Shn3 3'UTR firefly luciferase, 24 h | inhibition, % at 12.5 µM | actives 0.52% (n = 360,000);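 active = mean inhibition of at least 75% with every replicate also reaching 75%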
PAX8 reporter: inhibitors of PAX8-driven TPO luciferase reporter, primary screen, RMG-I cells, single concentration; SteadyGlo, 24 h; inhibition, % at 12.6 µM; actives 1.2% (n = 360,000); AID 652154, 2013;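 active = mean replicate inhibition at least 60% with every replicate also reaching 60%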;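 note: luciferase light reporting Pax8 driven TPO promoter activity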
EBV LMP1 NFkB: EBV LMP1-driven NF-kappaB luciferase reporter inhibitors, primary screen, cell-based, luminescence, single point | LMP1-induced NF-kappaB luciferase reporter cells | AID 504558, 2011 | inhibition, % at 12.5 µM | actives 0.69% (n = 350,000); in the data active = inhibition above about 41%
Hits are given with their value; . = inactive; ? = inconclusive; / = not tested or not shown; ! = not active in a repeat; [ ] = remark or other dose. Rows were chosen to be rich in hits. Some 2.8% of all compounds tested hit in one or more screens of this group.

SMILES	Env fusion inh	NSD2 inh	Glyco luc inh	Shn3 inh set2	PAX8 reporter	EBV LMP1 NFkB
O=C(NCCCn1ccnc1)C(=O)NCC1OCCCN1S(=O)(=O)c1ccccc1 (stereo not drawn)	.	.	.	90	.	.
COc1ccc(S(=O)(=O)Nc2ccc3c(c2)CC(=O)N([C@@H](C)CO)C[C@@H](C)[C@H](CN(C)C(=O)NC(C)C)O3)cc1	.	/	/	/	/	/
O=C(O)c1cccc(NS(=O)(=O)c2ccc3c(c2)C(=O)c2ccccc2C3=O)c1	.	.	.	.	.	.
CC(=O)c1cccc(NC2c3ccccc3C(=O)N2Cc2ccco2)c1 (stereo not drawn)	.	.	.	.	.	.
Cc1ccc(N2CCN(C3=NC(=O)/C(=C\c4cn[nH]c4-c4ccccc4)S3)CC2)cc1	.	.	?	.	.	68.6
COc1ccccc1C#Cc1ccc2c(c1)O[C@H](CN(C)Cc1cccnc1)[C@H](C)CN([C@@H](C)CO)S2(=O)=O	/	/	/	/	87	/
COC(=O)[C@]12CCCCC=C1N(Cc1ccc(Cl)cc1Cl)C(=O)[C@H](CC(=O)N1CCN(C(=O)c3ccco3)CC1)C2	.	/	/	/	109	/
CN(CCOc1ccc(Cl)cc1)C(=O)c1cccc(S(=O)(=O)N2CCN(Cc3ccccc3)CC2)c1	/	.	.	91.5	.	.
C[C@H](CO)N1C[C@H](C)[C@@H](CN(C)C(=O)CN(C)C)Oc2cc(C#Cc3cccnc3)ccc2S1(=O)=O	.	/	/	/	/	/
Cc1ccc(S(=O)(=O)N(C)C[C@@H]2Oc3cc(C#Cc4ccncc4)ccc3S(=O)(=O)N([C@H](C)CO)C[C@H]2C)cc1	/	/	/	/	106	/
CSc1nc(SCC(=O)NCc2ccco2)c2sc3nc(C(C)C)c4c(c3c2n1)CCC4	/	.	/	/	/	/
COc1ccc(N2C(=O)CC(Sc3nnc(-c4ccccc4)o3)C2=O)cc1 (stereo not drawn)	.	.	.	.	107.0	?
N#CC1=C(N)Oc2cc(N)ccc2C1c1cccc(Br)c1 (stereo not drawn)	.	.	.	.	64.1	.
O=C(NNC(=O)c1cccnc1SCc1cccc([N+](=O)[O-])c1)c1ccccn1	/	.	.	96	.	.
NC(=O)C1CCN(C2=C(NS(=O)(=O)c3ccc(Br)cc3)C(=O)c3ccccc3C2=O)CC1	.	52	.	.	.	.
Cc1ccc(S(=O)(=O)Nc2ccc3c(c2)C(=O)N([C@@H](C)CO)C[C@@H](C)[C@@H](CN(C)Cc2ccc(C(=O)O)cc2)OCCCC[C@@H](C)O3)cc1	.	/	/	/	.	/
Brc1ccc(CN2CCN(Cc3c[nH]c4ccccc34)CC2)cc1	.	.	.	.	.	.
COc1cc2nc(N3CCN(C(=O)C4CCCO4)CC3)nc(N)c2cc1OC (stereo not drawn)	.	/	.	.	.	79!
CC(=O)N1CC2(C1)[C@H](c1ccc(-c3cccc(F)c3)cc1)[C@H](CO)N2CC1CCOCC1	/	/	/	/	.	/
COc1ccc(OCC(=O)Nc2ccc3oc(-c4ccncc4)nc3c2)cc1	.	.	.	.	.	.
O=C1C(=C2SCCCS2)CC/C1=C\c1ccc(F)cc1	/	.	.	.	/	77
O=C(Cn1ncc(Cl)c(Cl)c1=O)N1CCN(Cc2ccccc2)CC1	.	.	.	.	73	88
CCN(C[C@H]1N[C@@](C)(C(=O)OC)[C@H]2C(=O)N(Cc3ccccc3)C(=O)[C@@H]12)C(=O)NC(C)C	.	/	.	.	.	.
COc1ccc(/C=C/C(=O)c2ccc(C(=O)/C=C/c3ccc(OC)c(OC)c3)cc2)cc1OC	.	.	.	87.3	.	.
CCOC(=O)C(Oc1ccc2c(-c3ccccc3)cc(=O)oc2c1C)c1ccccc1 (stereo not drawn)	.	.	.	.	.	.
SMILES	Env fusion inh	NSD2 inh	Glyco luc inh	Shn3 inh set2	PAX8 reporter	EBV LMP1 NFkB
Cc1cccc(-n2ncc3c2CCCC3NC(=O)c2cccs2)c1C (stereo not drawn)	.	.	.	.	.	.
COc1ccc(S(=O)(=O)Nc2ccc3c(c2)C(=O)N([C@@H](C)CO)C[C@@H](C)[C@@H](CN(C)C(=O)Nc2ccccc2)O3)cc1	.	/	/	/	.	/
CCO[C@H]1OC(C(=O)N2CCN(Cc3ccccc3)CC2)=C[C@@H](c2ccc(C(F)(F)F)cc2)[C@@H]1CCCO	.	/	.	.	90	.
CCN(CC)Cc1c(O)c(Cl)cc2c(C)c(C)c(=O)oc12	.	.	.	.	/	.
O=C(NNC(=O)c1cccnc1SCc1cccc([N+](=O)[O-])c1)c1ccc(F)cc1	/	.	.	.	.	.
O=C(NCCC1CCCCN1S(=O)(=O)c1ccc(Cl)cc1)C(=O)NCc1ccncc1 (stereo not drawn)	/	.	.	.	96.6	.
C[C@H]1CN([C@@H](C)CO)C(=O)c2cc(-c3ccc(C#N)cc3)cnc2O[C@@H]1CN(C)C(=O)CC1CC1	.	/	/	/	/	/
CC(C)NC(=O)N(C)C[C@@H]1Oc2ccc(NC(=O)C3CC3)cc2CC(=O)N([C@@H](C)CO)C[C@@H]1C	59[16.7 µM]	/	/	/	.	/
Cn1c(=S)oc2ccccc21	.	.	.	.	.	.
CCCNC(=O)C[C@@H]1C[C@H]2c3cc(NC(=O)c4cccnc4)ccc3O[C@H]2[C@H](CO)O1	71[16.7 µM]	/	/	/	.	/
C[C@H]1CN([C@@H](C)CO)C(=O)c2cc(NS(=O)(=O)c3ccc(Cl)cc3)ccc2O[C@@H]1CN(C)C(=O)Nc1ccccc1	.	/	/	/	.	/
CCn1c(SCC(=O)N2CCN(c3ccccc3)CC2)nnc1-c1cc2cc(Cl)ccc2o1	68.4	.	.	.	/	.
COCC#Cc1cnc2c(c1)C(=O)N([C@H](C)CO)C[C@H](C)[C@H](CN(C)Cc1ccc(F)cc1)O2	.	/	/	/	/	/
C[C@@H]1CN([C@H](C)CO)S(=O)(=O)c2ccc(C3=CCCCC3)cc2O[C@H]1CN(C)Cc1ccncc1	.	/	/	/	/	/
O=C1CN(S(=O)(=O)Cc2ccccc2)C[C@H]2[C@H](c3ccc(C#CCC4CCCC4)cc3)[C@@H](CO)N12	/	/	/	/	.	/
COc1ccc(S(=O)(=O)Nc2ccc3c(c2)CC(=O)N([C@H](C)CO)C[C@H](C)[C@H](CN(C)S(=O)(=O)c2c(C)noc2C)O3)cc1	56.7[16.7 µM]	/	/	/	/	/
Cc1ccc(C(=O)OCC(=O)N2CCOCC2)cc1	.	.	.	.	.	.
C[C@@H]1CN([C@H](C)CO)S(=O)(=O)c2ccc(C#C[C@@H](C)O)cc2O[C@@H]1CN(C)Cc1ccccc1	.	/	/	/	/	/
CC(C)Sc1ccccc1C(=O)Nc1ccc2c(c1)n(C)c(=O)n2C	.	.	34	.	.	.

Assay outcomes deposited in PubChem by Broad Institute.
